Screening results from PubChem BioAssay.
Shown are actives, neighbours in structure and some others; about 1.8% of the full set was active somewhere.
eIF4H FP inh: inhibitors of RNA binding by human eIF4H | eIF4H fluorescence polarization binding assay | inhibition, % at 35 µM | hit rate 0.94% among 290,000 | AID 2012;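 also: calls also rest on retests at 20 µM and on dose response follow-up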
MEX-5 binding: C. elegans MEX-5 TCR-2 RNA binding activity; Q9XUB2; MEX-5/FITC-TCR2 RNA binding, fluorescence polarization; hits give low values; activity score (negative = inhibition of binding), % at 10 µM; hit rate 0.38% among 300,000; AID 1832;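 active = inhibition past about -25% in most replicates, and total fluorescence under double the plate's negative control median, limit read from the data; inconclusive = replicates evenly split on the limit, or fluorescence at least double controls; inactive = too little inhibition in most replicates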;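 also: 0% = DMSO and -100% = 5 µM competing unlabeled TCR2 RNA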
Target sequence (Q9XUB2 whole entry, looked up): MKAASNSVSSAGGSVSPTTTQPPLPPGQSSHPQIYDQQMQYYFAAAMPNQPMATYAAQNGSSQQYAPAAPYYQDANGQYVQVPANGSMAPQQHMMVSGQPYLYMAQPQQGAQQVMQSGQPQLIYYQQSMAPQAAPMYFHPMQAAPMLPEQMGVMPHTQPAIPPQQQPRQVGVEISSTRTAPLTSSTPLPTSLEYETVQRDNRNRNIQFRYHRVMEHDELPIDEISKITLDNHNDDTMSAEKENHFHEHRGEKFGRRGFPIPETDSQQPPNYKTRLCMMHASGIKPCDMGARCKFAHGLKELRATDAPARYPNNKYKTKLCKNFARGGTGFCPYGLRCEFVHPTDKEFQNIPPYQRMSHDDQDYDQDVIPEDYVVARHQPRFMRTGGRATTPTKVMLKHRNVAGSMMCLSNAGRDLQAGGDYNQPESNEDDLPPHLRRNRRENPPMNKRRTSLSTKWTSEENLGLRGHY
EBV gp42 inh: EBV gp42 inhibition; Q1HVG2; Fluorescence polarization binding assay, mP read-out; inhibition, % (tested at 21.74 µM); hit rate 0.42% among 220,000; AID 1085; in the data active = inhibition above about 50%
Target sequence (Q1HVG2 whole entry, looked up): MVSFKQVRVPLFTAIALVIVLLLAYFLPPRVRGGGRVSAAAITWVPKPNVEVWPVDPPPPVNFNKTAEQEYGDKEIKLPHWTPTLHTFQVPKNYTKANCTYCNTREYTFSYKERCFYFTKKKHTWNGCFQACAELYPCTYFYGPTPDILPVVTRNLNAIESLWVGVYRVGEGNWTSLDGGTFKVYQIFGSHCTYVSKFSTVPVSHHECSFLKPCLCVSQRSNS
PABP1 MLLE inh: inhibitors of microRNA-mediated deadenylation, human PABP1 MLLE binding. P11940. inhibition, % at 20 µM. hit rate 0.36% among 360,000. GST-MLLE / FITC-PAM2 fluorescence polarization; in the data active = inhibition above about 35%, passing the limit was not always enough;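 also: plate controls were DMSO wells with GST-MLLE for no effect and wells lacking GST-MLLE protein for full effect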
PABP FP inh: PABP-poly(A) binding inhibition | hit rate 1% among 290,000 | P11940 | calls only at 35 µM | AID 2014 | PABP-poly(A) RNA binding, fluorescence polarization;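 also: calls also rest on retests at 20 µM and on dose response follow-up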
* = called active by the depositor; i = inactive; ? = inconclusive; . = not tested or not shown; + = active, no number. Unless noted, no rule for the calls is given here.

SMILES | eIF4H FP inh | MEX-5 binding | EBV gp42 inh | PABP1 MLLE inh | PABP FP inh
CCOC(=O)C1=C(O)/C(=C/N(C)C)N=C1C | 89.2* | ? | -14.4 | 18.5 | +
Cc1ccc(SCc2cc(=O)c3c(=O)n(-c4ccccc4)[nH]c3[nH]2)cc1 | 92.7 | -11.8 | -13.0 | 17.3 | +
O=C(O)c1ccc2c3c(ncnc13)-c1ccccc1C2=O | ? | ? | 76.0* | . | ?
COc1ccc(C2=CC3=C(Br)C(=O)C(C)(OC(=O)c4ccco4)C(=O)C3=CO2)cc1 (stereo not drawn) | ? | -47.5* | 11.4 | -49.7 | ?
CCN(CCCNc1cc2c(c(N)c1S(=O)(=O)O)C(=O)c1ccccc1C2=O)c1ccccc1 | . | . | . | 18.4 | .
O=C(Cn1cnc([N+](=O)[O-])c1)Nc1ccc(Cl)cc1Cl | . | . | . | 4.4 | .
O=C1N=c2ccccc2=C1c1c(O)n(-c2cccc(F)c2)[nH]c1=O | 10.6 | -1.1 | 19.7 | 37.8* | i
C/C(=N\NC(=O)Cc1csc(N2CCOCC2)n1)c1ccccc1 | 4.2 | 0.5 | -0.2 | 13.1 | i
CC(C)NC(=O)N(C)C[C@H]1Oc2cc(C#Cc3ccc(F)cc3)ccc2S(=O)(=O)N([C@H](C)CO)C[C@H]1C | . | . | . | -9.5 | .
COc1cc(NC(=O)Cn2nc(-c3ccc(F)cc3)ccc2=O)ccc1-n1cnnn1 | 101.7* | -0.3 | 5.4 | 0.2 | i
Cn1nnc(NC(=S)NC(=O)c2cccc3c(Cl)cccc23)n1 | -0.5 | -0.6 | . | 21.7 | i
Cc1cccnc1C(NC(=O)C1CCN(CCCc2ccccc2)CC1)c1ccc(F)cc1 (stereo not drawn) | . | . | . | -8.6 | .
O=C(NC(=S)NNS(=O)(=O)c1ccccc1)c1ccc([N+](=O)[O-])cc1 | 9.5 | -24.0 | -13.2 | 6.7 | i
COc1ccc(C2=CC3=C(Br)C(=O)C(C)(OC(=O)c4cccs4)C(=O)C3=CO2)cc1 (stereo not drawn) | . | -33.6* | . | -48.6 | .
COc1ccccc1N1CCN(C(=O)/C=C/c2c(Cl)nc3ccccn23)CC1 | 1.1 | -0.3 | -2.3 | -3.6 | i
COc1cccc(C2c3c(oc4ccccc4c3=O)C(=O)N2Cc2ccco2)c1 (stereo not drawn) | . | -48.0* | . | 2.2 | .
COc1ccc2c(C(=O)CN3CCSCC3)c[nH]c2c1 | 3.1 | -3.9 | -20.9 | -15.6 | i
O=[N+]([O-])c1cc(CN2CCN(c3cccc(C(F)(F)F)c3)CC2)c2cccnc2c1O | 47.0 | 0.0 | -6.6 | . | i
Cc1nc(Cl)c2c(n1)NC1=C(O2)C(=O)CCC1 | 79.0 | ? | 136.0* | 153.1 | i
Cc1cccc(NC(=S)NC(=O)c2ccco2)c1C | -0.1 | -0.2 | . | 33.9 | i
Cc1ccc(NC(=O)CCNS(=O)(=O)c2ccc3[nH]c(=O)oc3c2)c(C)c1 | -7.0 | 1.8 | . | -9.7 | i
Cc1ccc(S(=O)(=O)N2C[C@H]3C(=O)C[C@@H](c4cccs4)N(S(=O)(=O)c4ccc(C)cc4)[C@H]3C[C@H]2c2ccccc2)cc1 | . | . | . | -8.8 | .
COc1ccc(C(=O)/C=C/Nc2ccc([N+](=O)[O-])cc2C)cc1OC | 7.0 | -43.3* | -27.9 | -41.1 | i
COCCNC(=O)C1(C)CCN(C(=O)c2ccc3ccccc3n2)C1 (stereo not drawn) | . | . | . | -4.2 | .
CCOC(=O)C(CC)Sc1nc2c(c(=O)[nH]c(=O)n2C)n1CCc1ccccc1 (stereo not drawn) | 1.3 | 0.8 | -5.1 | 39.9* | i
SMILES | eIF4H FP inh | MEX-5 binding | EBV gp42 inh | PABP1 MLLE inh | PABP FP inh
CCC[n+]1c2ccccc2cc2ccccc21 | 0.0 | -18.9 | . | -79.3 | +
COc1ccc(/C=N/Nc2nnc(Cc3ccccc3)c(=O)[nH]2)cc1OC | ? | 1.0 | -8.9 | 0.8 | +
Cc1cc(C)c(Nc2cc(S(=O)(=O)O)c(N)c3c2C(=O)c2ccccc2C3=O)c(C)c1 | 92.3 | . | 31.1 | 15.4 | +
O=C(Nc1ccc2nc(-c3ccco3)c(-c3ccco3)nc2c1)N1CCN(c2ccccn2)CC1 | 106.0* | -30.2* | -2.5 | 48.7* | +
O=C(CNC(=O)N1CC(=O)Nc2ccccc21)Nc1ccc(Cl)cc1Cl | . | . | . | -18.9 | .
O=C(O)c1cccc(NC(=S)NC(NC(=O)c2cccc([N+](=O)[O-])c2)C(Cl)(Cl)Cl)c1 (stereo not drawn) | -3.8 | 2.0 | 0.8 | 25.7 | i
COc1cccc(C(NC(C)=O)c2nc(-c3ccccc3)cs2)c1 (stereo not drawn) | . | . | . | -1.4 | .
Cn1c(=O)oc2cc(S(=O)(=O)Nc3cccc4c3CCCC4)ccc21 | 62.0* | -3.4 | -46.1 | -6.7 | +
CCCCNC(=O)CCC(=O)NNc1nc2ccccc2c2nc(C)nn12 | -10.5 | -8.4 | -3.3 | 9.8 | i
CC/C(=N\Nc1ccc([N+](=O)[O-])cc1)c1ccccc1 | 61.4 | -0.6 | -5.0 | -73.6 | +
Fc1ccc(NC(=S)N/N=C/c2ccc(F)c(F)c2)cc1 | 1.7 | -0.5 | -0.4 | 24.8 | i
CC1=C(C(=O)O)N2C(=O)C(NC(=O)c3ccc(F)cc3)C2SC1 (stereo not drawn) | . | . | . | 42.8* | .
CSCCC(C(=O)Nc1c(C)cccc1C)N1CCN(C/C=C/c2ccccc2)CC1 (stereo not drawn) | . | . | . | 7.8 | .
Cn1c(=O)oc2cc(S(=O)(=O)NCc3ccc(F)cc3)ccc21 | 28.5 | 2.6 | . | -4.6 | i
Cc1cc(C)c[n+](-c2[nH]c(=O)sc2/C=N/N=C(\[O-])c2cccnc2)c1 | 8.2 | -14.0 | . | 35.5* | i
COc1cccc(/C=N/NC(=O)c2ccncc2)c1OC(=O)c1ccc(Br)cc1 | ? | -0.9 | . | 58.7* | ?
Cc1cc(C)n(CC(=O)NNC(=O)COc2ccc(Br)cc2F)n1 | . | . | . | 101.4* | .
Cc1cccc(NC(=O)c2cc(S(=O)(=O)N3CCCCC3)c[nH]2)c1 | . | . | . | -7.5 | .
CC(C)NC(=O)C1(C)Cc2c(-c3ccc(N(C)C)cc3)ccnc2O1 (stereo not drawn) | . | . | . | 5.6 | .
CCCS(=O)(=O)NC(=O)C1(C)CCCN(C(=O)c2ccccc2OC(F)(F)F)C1 (stereo not drawn) | . | . | . | -12.3 | .
CC(C(=O)Nc1nc(-c2ccc(F)cc2)cs1)N1C(=O)C2CC=CCC2C1=O (stereo not drawn) | . | . | . | 0.1 | .
N#C/C(=C\c1ccc[nH]1)C(=O)Nc1ccccc1[N+](=O)[O-] | 78.6* | -0.9 | . | -17.0 | +
N=C1/C(=C\c2ccc(SCc3ccccc3)o2)C(=O)N=C2SC(CC(=O)N3CCOCC3)=NN12 | 30.4 | -30.0* | -29.7 | -35.7 | i
Cc1ccc(-n2nc3ccc(NC(=S)NC(=O)/C=C/c4ccco4)cc3n2)cc1 | 88.0 | 0.6 | -30.0 | -6.6 | +
Cc1ccccc1-n1c(C)cc(/C=C2/C(=N)N3C(c4ccccc4)=CSC3=NC2=O)c1C | 86.0 | 3.9 | -64.3 | -32.5 | +
C[C@H]1CN([C@@H](C)CO)C(=O)CCCn2cc(nn2)CO[C@@H]1CN(C)S(=O)(=O)c1ccc(Oc2ccccc2)cc1 | . | . | . | 0.1 | .
Cc1cc2nc(-c3ccc(C#N)cc3)c(Cc3cccc(F)c3)n2c(C)c1Br | . | . | . | 2.5 | .
Cc1ccc(N2C(=O)C(F)(F)C2c2ccccc2)cc1 (stereo not drawn) | 11.3 | -2.1 | -9.8 | -16.1 | i
Cc1ccc(S(=O)(=O)N2[C@@H](c3cccc(Cl)c3)C(C(=O)OC(C)(C)C)=CC[C@H]2c2ccc(C(C)C)cc2)cc1 | . | . | . | 12.1 | .
O=C(O)CNc1ccccc1C(=O)O | 74.0* | -2.7 | -11.7 | 2.7 | i
